This is a sample that favours compounds with a hit; in the whole collection about 3.4% have one here.
SIRT5 block: inhibitors of human sirtuin-5 desuccinylase. Q9NXA8. Purified SirT5, succinyl-peptide AMC, trypsin-coupled fluorescence. inhibition, % at 15 µM. 1.1% of 330,000 active. AID 652115; in the data active = inhibition above about 15%; inconclusive = no clear call, values can overlap the other calls
Target sequence (Q9NXA8 whole entry, looked up): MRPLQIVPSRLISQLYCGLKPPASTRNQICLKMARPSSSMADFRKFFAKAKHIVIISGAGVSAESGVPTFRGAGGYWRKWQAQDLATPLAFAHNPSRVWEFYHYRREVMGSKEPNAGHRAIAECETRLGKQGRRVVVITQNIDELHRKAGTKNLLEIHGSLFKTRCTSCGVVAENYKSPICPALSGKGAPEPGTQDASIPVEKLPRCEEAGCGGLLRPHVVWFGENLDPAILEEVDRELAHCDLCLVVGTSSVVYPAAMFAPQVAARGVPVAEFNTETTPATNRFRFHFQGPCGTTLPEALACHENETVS
PGC1a acetyl inh: PGC1a acetylation modulation, inhibitor mode. AID 651687. inhibition, % at 15.6 µM. U2OS PGC1a acetylation, AlphaScreen anti-acetyl-lysine; with virally co-expressed GCN5 acetyltransferase. 0.17% of 350,000 active;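 active = every replicate shows inhibition of at least 40%; inconclusive = mean inhibition at least 40% but some replicate below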
PAX8 inh HTS: lowers PAX8-driven luciferase in RMG-I cells | RMG-I TPO-luciferase reporter, SteadyGlo, 24 h | inhibition, % at 12.6 µM | 1.2% of 360,000 active | AID 652154;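 active = mean replicate inhibition at least 60% with every replicate also reaching 60%; inconclusive = only one of the two criteria is met; inactive = mean below 60% and not all replicates reaching 60%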;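 note: luciferase light reporting Pax8 driven TPO promoter activity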
LGR2 inh: Drosophila LGR2 receptor signaling inhibition. inhibition, % at 9.99 µM. HEK293 LGR2, CRE-luciferase, bursicon-stimulated, 4 h. 0.35% of 380,000 active. AID 720647;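 active = drop in luminescence signal, shown as inhibition above about 50% in the replicate tests, limit read from the data, passing the limit was not always enough; inconclusive = probably only some replicates passing the limit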;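 note: agonist challenge used bursicon conditioned medium at about half maximal strength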
EWS-Fli inh: EWS/Fli transcriptional activity inhibition; A673 NR0B1-luciferase reporter, viability-normalised; AID 651661; 0.67% of 350,000 active; inhibition, % at 12.6 µM;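 active = mean inhibition of at least 50% after viability correction, with every replicate also passing that limit; inconclusive = mean reaches 50% but only one of two replicates passes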;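 note: firefly luciferase signal divided by Alamar Blue viability fluorescence both relative to DMSO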
Ecoli rRNA inh: inhibitors of bacterial rRNA selective over humanized ribosomes; E. coli WT GFP vs humanized-ribosome RFP mutants, fluorescence, 24 h; hits give low values; DMSO median 0, no signal -100; 1.6% of 350,000 active; GFP signal change (wild-type ribosome), % (concentration not given with the values);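 active = significant combined selectivity score with lowered wild-type GFP, culture density cut under 30%, mutant RFP and density less affected; inactive = any of these conditions unmet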
DNA binder FP: DNA binding small molecules; shares compounds with EWS-Fli inh; salmon sperm DNA acridine orange fluorescence polarization; AC35, µM (titrated, usually from 68 µM); 2% of 640 active; AID 720586;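 active = fitted curve reaches a 35% signal fall AC35 below twice the sample's top valid tested dose, actives reach about 48 µM in these data; inactive = the rest, including activity in the rising direction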;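 note: lower polarization ratio signals compound binding to DNA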
Large screens that a line does not name were inactive (follow-up assays come after a bar, where shown).

CO[C@@H]1CN(C)C(=O)c2ccc(NC(=O)c3cccc(F)c3)cc2OC[C@@H](C)N(C(C)=O)C[C@H]1C	none (no result: SIRT5 block, PGC1a acetyl inh, PAX8 inh HTS, LGR2 inh, EWS-Fli inh)
O=S(=O)(NCC1CCCO1)c1cc(Cl)ccc1Br (centres undefined)	none (no result: SIRT5 block, PAX8 inh HTS, EWS-Fli inh, Ecoli rRNA inh)
COc1cc2c(OC(C)=O)c3c(c(-c4ccc5c(c4)OCO5)c2cc1OC)C(=O)OC3	EWS-Fli inh 65 (no result: SIRT5 block, PAX8 inh HTS, LGR2 inh, Ecoli rRNA inh) | DNA binder FP inactive
Cc1ccc2c(c1)C(=O)N1[C@H]3c4cc(Br)ccc4OC[C@@H]3[C@H](c3ccccc3)[C@]1(C)C(=O)N2	EWS-Fli inh 56 (no result: SIRT5 block) | DNA binder FP inactive
COc1cc(CCc2ccccc2)c(C(=O)O)c(O)c1CC=C(C)C	none (no result: SIRT5 block, PAX8 inh HTS, Ecoli rRNA inh)
O=C(C[C@@H]1CC[C@@H]2[C@H](COC[C@@H](O)CN2S(=O)(=O)c2ccc(F)cc2)O1)NCc1ccc(Cl)c(Cl)c1	EWS-Fli inh 76 | DNA binder FP inactive
O=C(C[C@H]1CC[C@@H](NC(=O)C2CCC2)[C@@H](CO)O1)NCCCN1CCOCC1	none
O=C1C(=Cc2cn(-c3ccccc3)nc2-c2ccc(OCc3ccccc3F)cc2)SC(=S)N1CCS(=O)(=O)O	none (no result: PGC1a acetyl inh)
CCOc1cc(N2CCC(O)CC2)ccc1Nc1ncc2c(n1)N(C)c1ccccc1C(=O)N2C	EWS-Fli inh 55 (no result: PGC1a acetyl inh) | DNA binder FP inactive
COc1cc(NC(=O)C2CCCN(c3ncnc4c3nc3n4CCCCC3)C2)cc(OC)c1OC (centres undefined)	none
COC(=O)C[C@H]1CC[C@H]2[C@H](COc3ccc(NC(=O)Nc4ccc(Cl)cc4)cc3C(=O)N2C)O1	none (no result: SIRT5 block)
O=c1[nH]c(=O)n(C2C[C@H](O)[C@@H](CO)O2)cc1C(F)(F)F (some centres undefined)	EWS-Fli inh 62 (no result: Ecoli rRNA inh) | DNA binder FP inactive
C[C@@H]1CN(C)C(=O)c2cccc(N(C)C)c2O[C@@H]1CN(C)C	none (no result: SIRT5 block, PGC1a acetyl inh, PAX8 inh HTS, LGR2 inh, EWS-Fli inh)
O=C(Nc1ccc(F)cc1)N[C@H]1CC[C@H](CCNS(=O)(=O)c2ccccc2F)O[C@H]1CO	none (no result: PAX8 inh HTS)
CC(=O)Nc1cccc(-c2ccnc3c2CC(C)(C(=O)NCc2ccc(N(C)C)cc2)O3)c1 (centres undefined)	EWS-Fli inh 54 (no result: SIRT5 block) | DNA binder FP inactive
C[C@H]1CN([C@@H](C)CO)C(=O)c2c(c3ccccc3n2C)-c2ccccc2CO[C@H]1CN(C)C(=O)Nc1ccc2c(c1)OCO2	PAX8 inh HTS inconclusive
O=C(c1ccccc1F)N1CC2(C1)[C@@H](c1ccccc1)[C@@H](CO)N2CC1CCCC1	none (no result: PGC1a acetyl inh, PAX8 inh HTS)
Cc1ccc(S(=O)(=O)Nc2ccc3c(c2)C(=O)N([C@H](C)CO)C[C@@H](C)[C@@H](CN(C)Cc2ccc(C(=O)Nc4ccccc4N)cc2)O3)cc1	EWS-Fli inh 51 | DNA binder FP inactive
O=c1[nH]c(=O)n([C@H]2C[C@H](O)[C@@H](CO)O2)cc1C(F)(F)F	EWS-Fli inh 57 (no result: Ecoli rRNA inh) | DNA binder FP inactive
C[C@H](CO)N1C[C@H](C)[C@H](CN(C)S(=O)(=O)c2cn(C)cn2)OCc2cnnn2CCCC1=O	none
CCOc1ccc2nc(NC3=NC(c4ccc(OC)cc4)CC(=O)N3)nc(C)c2c1 (centres undefined)	EWS-Fli inh 57.1 (no result: PAX8 inh HTS) | DNA binder FP inactive
COC(=O)C[C@@H]1CC[C@@H]2[C@H](COc3ccc(NC(=O)Nc4cccc(C#N)c4)cc3C(=O)N2C)O1	EWS-Fli inh 65 | DNA binder FP inactive
OCC1CCCC(n2cnc3c(=S)nc[nH]c32)O1 (centres undefined)	none
Cc1ccccc1NC(=O)C(=Cc1ccc(C(=O)O)cc1)C(=O)Nc1ccccc1C	PAX8 inh HTS 109, EWS-Fli inh 54 | DNA binder FP inactive
C[C@@H]1CN([C@H](C)CO)C(=O)c2c(c3ccccc3n2C)-c2ccccc2CO[C@H]1CN(C)Cc1ccc2c(c1)OCO2	none (no result: EWS-Fli inh)
CCCc1nc2ccc(NC(=O)c3cccs3)cc2c(=O)n1Cc1ccccc1Cl	EWS-Fli inh 60.2 (no result: PGC1a acetyl inh) | DNA binder FP inactive
C=CCn1c(O)c(N=Nc2ccccc2)c2ccccc21	EWS-Fli inh 55 | DNA binder FP inactive
O=C(Nc1cccnc1Cl)c1cc2c(s1)-c1ccccc1OC2	none (no result: EWS-Fli inh)
O=C1/C(=C\c2ccc(-c3ccccc3Cl)o2)SC(=S)N1CC1CCCO1 (centres undefined)	none (no result: SIRT5 block, PAX8 inh HTS, LGR2 inh, EWS-Fli inh, Ecoli rRNA inh)
O=C(Cc1ccccc1)N1CC2(C1)[C@@H](c1ccccc1)[C@H](CO)N2C(=O)Cc1ccccc1	none (no result: PAX8 inh HTS)
Cc1ccc(N=C2NC(=O)/C(=C\c3cccs3)S2)cc1C	EWS-Fli inh 58 (no result: PGC1a acetyl inh) | DNA binder FP inactive
C[C@@H]1CN([C@@H](C)CO)C(=O)c2cc(NC(=O)Nc3ccccc3)ccc2O[C@@H]1CN(C)Cc1ccc(C(=O)Nc2ccccc2N)cc1	EWS-Fli inh 58 | DNA binder FP inactive
COc1cc2c(cc1NC(=O)CN(C)Cc1ccc(OC)c(OC)c1)oc1ccccc12	EWS-Fli inh 53.1 (no result: PGC1a acetyl inh) | DNA binder FP inactive
Cc1cc(C(=O)CN2C(=O)c3ccccc3S2(=O)=O)c(C)n1C(C)C	PAX8 inh HTS 71, LGR2 inh 76, EWS-Fli inh 73 (no result: PGC1a acetyl inh) | DNA binder FP inactive
O=Cc1c(Cl)nc2ccccn12	none
COc1ccc2c3c([nH]c2c1)[C@@H](CO)NCC31CN(S(=O)(=O)c2ccccc2)C1	none (no result: SIRT5 block, PAX8 inh HTS)
O=C(COC(=O)c1ccc[nH]c1=O)Nc1ccc(S(=O)(=O)N2CCCC2)cc1	none (no result: PGC1a acetyl inh)
C[C@H](CO)N1C[C@H](C)[C@H](CN(C)CC2CCCCC2)Oc2ccc(NC(=O)Nc3cccc4ccccc34)cc2C1=O	EWS-Fli inh 62 (no result: PAX8 inh HTS) | DNA binder FP inactive
C[C@H](CO)N1C[C@H](C)[C@H](CN(C)Cc2ccc(C(=O)Nc3ccccc3N)cc2)Oc2ccc(NS(=O)(=O)c3cccs3)cc2C1=O	EWS-Fli inh 54 (no result: PAX8 inh HTS) | DNA binder FP inactive
N#C/C(=C/c1ccc(Sc2nc3ccccc3[nH]2)o1)c1cccc(Br)c1	none (no result: SIRT5 block, PAX8 inh HTS, LGR2 inh, EWS-Fli inh, Ecoli rRNA inh)
O=C(C[C@H]1C[C@H]2c3cc(NS(=O)(=O)c4ccc(F)cc4)ccc3O[C@H]2[C@H](CO)O1)N1CCOCC1	none
C[C@H]1CN([C@@H](C)CO)S(=O)(=O)c2ccc(C#CC3CCCC3)cc2O[C@H]1CN(C)Cc1cccnc1	none
CN(C[C@@H]1N[C@@H](CO)[C@@H]1c1ccc(C2=CCCCC2)cc1)S(C)(=O)=O	none (no result: SIRT5 block)
C[C@@H]1CCCCO[C@H](CN(C)Cc2ccccc2)[C@@H](C)CN([C@@H](C)CO)C(=O)c2cc(NC(=O)CCCCCC(=O)Nc3ccccc3N)ccc2O1	none
C/C(=N\NC(=O)c1n[nH]c2c1CCC2)c1cccs1	PAX8 inh HTS 102.1, EWS-Fli inh 82.0 (no result: SIRT5 block, LGR2 inh) | DNA binder FP inactive

Assay outcomes deposited in PubChem by Broad Institute.
